About 14,000 (4.5%) of roughly 310,000 compounds showed an effect of 50% or more. Effects have a minus sign here. This is one part of a sample in which strong results are shown more often than they occur.
What follows are compounds tested against human ether-à-go-go-related gene (hERG) potassium channel (human, UniProt Q12809) (assay: primary screen, population patch clamp on CHO cells stably expressing hERG; higher = less effect of the substance).
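Further: peak tail current of the secondary pulse compared with the same well before compound.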

Sequence of human ether-à-go-go-related gene (hERG) potassium channel (Q12809 whole entry, looked up): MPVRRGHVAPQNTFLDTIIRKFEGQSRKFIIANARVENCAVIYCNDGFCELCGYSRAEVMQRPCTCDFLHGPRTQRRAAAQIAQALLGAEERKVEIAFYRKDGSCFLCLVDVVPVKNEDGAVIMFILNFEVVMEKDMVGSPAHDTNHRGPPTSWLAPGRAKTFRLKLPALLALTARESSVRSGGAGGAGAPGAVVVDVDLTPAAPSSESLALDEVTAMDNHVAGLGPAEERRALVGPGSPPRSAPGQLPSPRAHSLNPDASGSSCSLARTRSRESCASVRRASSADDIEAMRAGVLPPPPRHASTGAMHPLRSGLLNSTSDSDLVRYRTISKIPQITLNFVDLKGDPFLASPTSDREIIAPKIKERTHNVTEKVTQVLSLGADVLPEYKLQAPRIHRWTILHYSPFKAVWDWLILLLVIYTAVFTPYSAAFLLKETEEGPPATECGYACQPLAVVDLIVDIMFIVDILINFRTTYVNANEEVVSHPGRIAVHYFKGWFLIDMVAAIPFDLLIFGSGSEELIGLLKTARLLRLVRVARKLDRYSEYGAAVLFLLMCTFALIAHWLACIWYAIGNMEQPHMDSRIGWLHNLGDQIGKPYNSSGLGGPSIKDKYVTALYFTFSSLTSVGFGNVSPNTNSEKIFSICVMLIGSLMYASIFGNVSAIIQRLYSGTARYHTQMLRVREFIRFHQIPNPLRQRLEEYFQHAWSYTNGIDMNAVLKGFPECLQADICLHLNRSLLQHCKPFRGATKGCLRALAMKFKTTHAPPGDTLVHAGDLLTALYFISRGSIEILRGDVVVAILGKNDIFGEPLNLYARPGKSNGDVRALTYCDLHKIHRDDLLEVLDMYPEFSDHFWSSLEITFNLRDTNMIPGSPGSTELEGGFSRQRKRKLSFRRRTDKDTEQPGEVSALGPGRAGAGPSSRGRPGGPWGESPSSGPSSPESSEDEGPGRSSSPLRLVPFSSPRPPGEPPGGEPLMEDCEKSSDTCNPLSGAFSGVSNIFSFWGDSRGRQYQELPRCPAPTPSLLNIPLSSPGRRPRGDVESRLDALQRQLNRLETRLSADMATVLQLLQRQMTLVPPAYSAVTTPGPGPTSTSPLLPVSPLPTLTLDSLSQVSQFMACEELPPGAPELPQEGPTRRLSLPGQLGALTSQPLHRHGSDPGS

SMILES	hERG current change (%, negative = inhibition) at 10uM [%]
CCCC(C)NC(=O)COC(=O)c1ccc2c(c1)C(=O)N(Cc1ccco1)C2=O (stereo not drawn)	15.8
COc1ccc2cc(S(=O)(=O)Nc3ccccn3)ccc2c1	9.87
CCOC(=O)C1(CCCc2ccccc2)CCN(C(=O)c2cc(C)nc(C)n2)CC1	-16.4
COc1cccc(OC)c1OCCN1CCCC1	15.8
Cc1ccc(C(=O)NCCN2C3=NC[C@@H](Cc4ccccc4)N3C[C@H]2Cc2ccc(O)cc2)cc1Br	-71.1
CN1C2C=C(N(CCc3c[nH]c4ccccc34)C(=O)c3ccc(Cl)cc3)CC1CC2.Cl (stereo not drawn)	-67
CCCOC(=O)c1ccc(NC(=O)C(=O)NCC2CCCO2)cc1 (stereo not drawn)	4.7
O=C1c2ccccc2C(=O)N1CCCCN(C(=O)c1ccco1)c1ccc(Cl)cc1	-55.7
CCOc1ccc(C(=O)Nn2cnnc2)cc1OCC	-70.4
COc1ccc(N2CCN(c3ccc4nnc(CCC(=O)Nc5ccc(C)cc5)n4n3)CC2)cc1	-70.1
O=Cc1ccccc1OCCCOc1cccc2cccnc12	-4.59
Cc1nc2c(-c3ccccc3)c(C)nn2c(C)c1CCC(=O)N1CCOCC1	-33.9
O=C(Nc1cccc([N+](=O)[O-])c1)c1cccc(C(=O)Nc2cccc([N+](=O)[O-])c2)c1	24.1
Cc1ccccc1C(=O)NC1CC2CCCC(C1)N2Cc1ccc(Cl)cc1 (stereo not drawn)	-71
CCOC(=O)[C@@H]1[C@H]2COc3ccccc3[C@H]2N2C(=O)N(c3ccc(C)cc3)C(=O)[C@]12C	-1.42
CCc1sc(C(=O)NCc2ccccc2)cc1C	-9.06
Cc1cccc(S(=O)(=O)Nc2ccc(-c3ccc4nncn4n3)cc2)c1	-123
COc1cccc(CN2CCN(Cc3nc(C(C)C)cs3)CC2CCO)c1 (stereo not drawn)	-73.7
CCCC(C)NC(=O)Cc1ccccc1[N+](=O)[O-] (stereo not drawn)	2.52
Br.CC1CCCC(C)N1Cc1cn2ccccc2n1 (stereo not drawn)	7.29
Cc1cccc(Nc2nn3c(=O)c4ccccc4nc3s2)c1	23.6

SMILES	hERG current change (%, negative = inhibition) at 10uM [%]
CCc1nc(SCC(=O)NCCc2ccccc2)n[nH]1	-3.42
Cc1ccccc1N(CC(=O)NC1CCCCC1)C(=O)c1csnn1	8.46
CCOC(=O)C1(CC2CC2)CCN(C(=O)c2cc(OC)nc3ccccc23)CC1	-12.9
CN1CCC(N(C)CC(O)c2ccccc2)CC1.O=C(O)C(=O)O (stereo not drawn)	-6.05
CCOC(=O)C(C)CC(C)C(=O)N1CCOCCN(C(=O)C(C)CC(C)C(=O)OCC)CCOCC1 (stereo not drawn)	-9.48
O=C(CCCC(=O)c1ccc(F)cc1)c1ccc(F)cc1	-25.8
CSc1nc(-c2ccccc2)nn1S(=O)(=O)c1ccccc1	7
CCOc1ccc(S(=O)(=O)Nc2ccc(C(=O)NCC(c3ccco3)N3CCCCC3)cc2)cc1 (stereo not drawn)	-25.1
Cc1ccc(-n2c(-c3ccccc3)n[nH]c2=S)cc1	15.6
Cc1ccc(NC(=O)CSc2ccc(-c3cccnc3)nn2)cc1	-12.3
COc1cccc(OCc2cc(C(=O)NC(C)c3cnn(C)c3C)no2)c1 (stereo not drawn)	-2.65
O=C(N/N=C/c1ccc([N+](=O)[O-])o1)c1cc(-c2ccncc2)nc2ccccc12	-62.9
N#CC1=C(SCC(=O)Nc2cccc3cccnc23)NC(=O)C(C#N)C12CCCCC2 (stereo not drawn)	-20.7
COc1ccc(C2/C(=C(/O)c3ccccc3)C(=O)C(=O)N2c2ncccn2)cc1OC (stereo not drawn)	7.54
COc1ccc(/C=N/NC(=O)c2ccc(NC(=O)C3CCCCC3)cc2)cc1O	24.3
COc1ccc(Cl)cc1NC(=O)C(C)N1CCc2ccccc21 (stereo not drawn)	23.9
COc1ccc(N2CCN(C(=O)c3cc(=O)[nH]c4ccccc34)CC2)cc1	-0.412
COc1cc(/C=N/N2CCN(c3ccccc3OC)CC2)ccc1OC(C)=O	17.2
Cn1c(SCC(=O)c2ccccc2)nnc1-c1ccncc1	-0.277
COc1cc(COCC(O)CN2CCN(Cc3ccccc3)CC2)cc(OC)c1OC.Cl (stereo not drawn)	-39.1
COc1ccc(CCNC(=O)C(=O)NCC2OCCN2S(=O)(=O)c2ccc(Br)cc2)cc1 (stereo not drawn)	-7.02

SMILES	hERG current change (%, negative = inhibition) at 10uM [%]
O=C1CC2(CCCC2)C(=O)N1CN1CCN(S(=O)(=O)c2ccc(Cl)c(Cl)c2)CC1	3.53
Cc1ccc(C)c(NC(=O)c2cccc(Oc3ccc([N+](=O)[O-])cc3Cl)c2)c1	-4.21
CC(=O)N1CCN(CC(=O)Nc2sccc2C#N)CC1	17.8
Cc1ccc2c(c1)C(c1ccccc1)N(C(=O)c1c(F)cccc1Cl)CC(=O)N2 (stereo not drawn)	-22.3
CC(NC(=O)NC1CCCCC1)c1ccccc1 (stereo not drawn)	-3.12
CCN(CC(=O)Nc1ccc2c(c1)OCCO2)C(=O)/C=C/c1ccc(F)cc1	-7.2
Cc1[nH]c2ccccc2c1/C=N/n1cnnc1	10.2
CNC(=O)COC(=O)c1cccc(S(=O)(=O)N2CCN(c3ccc(F)cc3)CC2)c1	-0.232
Cc1ccc(NC(=O)C(=O)NCCN2CCN(S(C)(=O)=O)CC2)cc1C	0.0768
O=C(O)C(=O)O.O=C(c1ccco1)N1CCN(Cc2ccccc2F)CC1	3.7
CCOc1ccccc1CNC(=O)C(C)n1nc(C)c2c(C)n(-c3ccccc3)nc2c1=O (stereo not drawn)	-65.4
O=C(Nc1ncc2c(n1)CC(c1ccccc1)CC2=O)c1ccco1 (stereo not drawn)	-21.9
CCCSc1nnc2n(-c3ccccc3OC)c(=O)c3c4c(sc3n12)CCC4	-56.8
Cc1ccc2nc(N/N=C/c3ccco3)cc(C)c2c1	-64.3
O=C(CNC(=O)c1cccc(F)c1)OCC(=O)N1CCCc2ccccc21	-0.321
CC(C)CN1C=C2C(=O)C(C)(OC(=O)CCc3ccccc3)C(=O)C=C2C=C1c1ccc(C#N)cc1 (stereo not drawn)	-26.9
CCn1cc(C(=O)NCCCN2CCCC(C)C2)c(=O)c2cc(S(=O)(=O)N3CCOCC3)ccc21 (stereo not drawn)	14.6
COc1ccc(NC2CC(=O)NC2=O)cc1 (stereo not drawn)	5.24
CC(=O)N(Cc1cc2c(C)cc(C)cc2[nH]c1=O)C1CCCCC1	8.13
COCCCn1c(SCC(=O)N2CCOCC2)nc2ccccc2c1=O	-5.65
Nc1ccn([C@H]2CS[C@@H](CO)O2)c(=O)n1	18

From paper PMC4336329 (PLoS ONE, 2015)
